KB-V1 cytotox: qHTS assay for MDR1-selective chemotherapeutics: Primary screen using the drug-selected MDR subline cells KB-V1. KB-V1 MDR cells viability, CellTiter-Glo, 72 h. Potency, µM (titrated, usually from 46.1 µM), hits mostly cytotoxic. hit rate 3.4% among 400,000; further: on the % scale 0 is the no-effect control and ±100 the full control effect; nearly all actives have a fitted effect of over 60% in size
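Luminescent ATP read-out (CellTiter-Glo, 10 min) measures survival of drug-selected KB-V1 MDR cells after 72 h, 37 degrees C compound exposure. Medium: phenol-red-free DMEM, 10% FBS. Values from fitted concentration-response curves.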
SW480 rereplic: A quantitative high throughput screen for small molecules that induce DNA re-replication in SW480 colon adenocarcinoma cells; SW480 DNA re-replication, Hoechst DNA content imaging, 48 h; Potency, µM (series often up to 46.1 µM), inactives show at the highest dose re-replication activation, hits mostly activators; hit rate 1.8% among 340,000; AID 624297, 2012; further: % of control where 0% means no effect; nearly all actives have a fitted effect of over 55% in size
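Image-based read-out: total Hoechst fluorescence of nuclei (405 nm excitation, 500-530 nm emission), with hits raising the fraction of high-intensity nuclei. SW480 colon cells incubated 48 hr with compounds at 37 C.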
MCF10A rerep: A quantitative high throughput screen for small molecules that induce DNA re-replication in MCF 10a normal breast cells. Potency, µM (series often up to 46.1 µM), for the others: top-dose activity, positive = re-replication, actives largely listed as activators. hit rate 2.9% among 350,000. AID 624296, 2012. MCF 10A DNA re-replication, Hoechst nuclear intensity, 48 h; further: % of control where 0% means no effect; nearly all actives have a fitted effect of over 50% in size
KB-3-1 tox: qHTS assay for MDR1-selective chemotherapeutics: Primary screen using the parental adenocarcinoma cell KB-3-1 | KB-3-1 viability, CellTiter-Glo ATP luminescence, 72 h | Potency, µM (series often up to 46.1 µM), usual class: cytotoxic | hit rate 1.4% among 400,000; further: on the % scale 0 is the no-effect control and ±100 the full control effect; nearly all actives have a fitted effect of over 60% in size
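Multi-concentration cytotoxicity screen in KB-3-1 cells grown in DMEM lacking phenol red with 10% FBS. After 72 h at 37 °C with compound, ATP-dependent luminescence was recorded.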
ELG1 DNA repair: qHTS screen for small molecules that inhibit ELG1-dependent DNA repair in human embryonic kidney (HEK293T) cells expressing luciferase-tagged ELG1. HEK293T ELG1-luciferase reporter, luminescence, 16 h; DNA damage induced by 5-fluorouridine. Potency, µM (series often up to 46.1 µM), without a hit: at the highest dose activity change, negative = inhibition, hits mostly inhibitors. hit rate 2.3% among 330,000; further: on the % scale 0 is the no-effect control and ±100 the full control effect; nearly all actives have a fitted effect of over 55% in size
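Overnight (16 hr) co-exposure of 2,000 cells/well to 5-fluorouridine and compound at 37 °C preceded detection. Luciferase was quantified via ONE-Glo luminescence; loss of signal denotes inhibition.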
Active calls of the source: *; i = inactive; ? = inconclusive; . = no result given; ! = a repeat was not active; [ ] = remark or other dose. Rows were chosen to be rich in hits. Some 8.1% of all compounds tested hit in one or more screens of this group. The call rests on the fitted dose curve; in most records, active means well fitted curve in the direction sought with a large enough effect; inconclusive means small, poorly fitted or top-dose-only effect, or another doubt; inactive means no such curve, though single readings can be large; an effect the other way counts as inactive or inconclusive. Potency means the concentration at half of the fitted maximal effect.

SMILES	KB-V1 cytotox	SW480 rereplic	MCF10A rerep	KB-3-1 tox	ELG1 DNA repair
COCCN(CC(=O)Nc1cccc(C)c1C)C(=O)c1cc(-c2cccs2)nn1-c1ccccc1	i	-11%	4%	i	13µM*
Cc1ccc(NC(=O)CCc2ccc(C)o2)c(C)c1	?	10%	2%	?	7%
O=C(Oc1c(CN2CCOCC2)cc(Cl)c2cccnc12)c1ccc(F)cc1	3.3µM*	?	3.3µM*	5.8µM*	?
Cc1ccc2oc(/N=C(\N)NC(=O)C3CC3)nc2c1	5.2µM*	9.2µM*	?	?	?
COc1ccc(C(=O)N[C@H](C(=O)OCCCOC(=O)[C@@H](NC(=O)c2ccc(OC)cc2)C(C)C)C(C)C)cc1	i	-12%	10%	i	.
NC(=O)C1CCN(C(=O)CSc2nc(O)cc(=O)[nH]2)CC1	i	-1%	8%	i	1%
Cc1nc(N/N=C/c2cccc([N+](=O)[O-])c2)cc(N2CCCCC2)n1	i	.	.	i	.
O=C(c1ccco1)N1CCC(c2nc(-c3ccc(F)cc3)no2)CC1	i	-4%	20%	i	?
O=S(=O)(Nc1ccccc1)c1ccc(S(=O)(=O)N2CCCC2)cc1	i	-13%	-2%	i	-2%
O=C(NC1CCN(Cc2nnnn2CCc2ccccc2)CC1)c1ccccc1F	16µM*	-6%	1%	i	4%
CC(C)CN1CCN(CC#Cc2ccccc2)CC1CCO (stereo unspecified)	i	-22%	0.65µM*	i	-10%
COc1cccc2c1C(=O)c1c(O)c3c(c(O)c1C2=O)C[C@@](O)(C(=O)CO)C[C@@H]3O[C@H]1C[C@H](N)[C@@H](O)[C@H](C)O1	.	-134%	-26%	?	.
CCOc1ccc(N=c2scc(-c3ccc(OC)cc3)n2CCO)cc1	i	2%	?	?	10µM*
O=C(O)c1cccc2[nH]c(C(F)(F)F)nc12	i	-4%	0%	i	15%
CSc1nc(N)nc(SCC(=O)Nc2cccc(F)c2)c1C#N	2.3µM*	?	?	?	?
CC(=O)NC(c1ccc(Cl)cc1Cl)c1ccc2cccnc2c1O (stereo unspecified)	i	11%	?	?	?
CC(=O)Nc1ccc(-c2ccnc3c2CC(C(=O)NCc2ccco2)O3)cc1 (stereo unspecified)	i	.	.	0.52µM*	.
CCOc1ccc(CCNC(=O)c2[nH]c(C)c(C(C)=O)c2C)cc1OCC	18µM*	3%	0%	i	?
Cc1[nH]c2ccccc2c1C(=O)C(=O)Nc1ccc2c(c1)OCCO2	i	4%	1%	i	?
Cc1nn(C)c(Oc2ccccc2)c1CCNS(=O)(=O)c1ccc(Cl)cc1	18µM*	1%	10%	?	?
O=C(CSc1n[nH]c(-c2ccccn2)n1)Nc1ccc(F)cc1	?	3.3µM*	?	?	?
COc1ccc(N/C=C/C(=O)c2cc(OC)c(OC)c(OC)c2)cc1	?	5.8µM*	5.2µM*	3.7µM*	?
COc1ccc(-c2cc(NC(C)=O)c3ncc(-c4cccc(C(C)=O)c4)n3c2)cc1OC	i	.	.	i	.
O=C1C2C3c4ccccc4C(c4ccccc43)C2c2nc3ccccc3n21 (stereo unspecified)	i	8%[9.22 µM]	?	i	16µM*
CCCNC(=O)C1(C)CCN(C(=O)Cc2ccc(OC)c(OC)c2)C1 (stereo unspecified)	i	.	.	i	.
SMILES	KB-V1 cytotox	SW480 rereplic	MCF10A rerep	KB-3-1 tox	ELG1 DNA repair
CCOc1ccccc1-n1nnnc1SCC(=O)NC(=O)NCc1ccco1	i	-2%	2%	i	26µM*
COc1ccccc1C(=O)Nc1ccc2oc(-c3ccc(F)cc3)nc2c1	?	?	?	i	?
COc1ccc(-c2noc(CSc3nnc(-c4ccccc4)n3C)n2)cc1	15µM*!	-2%	2%	i	0%
CCOC(=O)c1c(C)oc2c1c(C=NCC1CCCO1)c(O)c1ccccc12 (stereo unspecified)	?	-4%	?	?	-3%
Cc1ccc(NC(=O)CSc2nc3c(c(=O)[nH]2)CCCC3)cc1C	i	-10%	?	i	7%
CCN(CC)CCNC1=NCCn2c1cc1cc(OC)ccc12	i	?	?	i	-18%
CCOc1ccc(Nc2nc(Cc3nnc(SCC(=O)O)o3)cs2)cc1	i	-2%	1%	i	25%
COc1cc(C(=O)NCCCN(C)C)ccc1OCC(=O)Nc1cccc(C(F)(F)F)c1	i	?	?	i	16%
CCOc1ccccc1N(CC(=O)NC(C)(C)C)C(=O)Cn1nnc(-c2ccc(C)o2)n1	2.9µM*	-7%	-2%	i	?
CC(O)[C@@H](C(=O)N1CCNCC1)n1cc(CCCCN)nn1 (stereo partly specified)	i	-6%	2%	i	12%
COc1ccc(CCN2C(=O)C(Oc3ccccc3C)C2c2ccc3c(c2)OCO3)cc1 (stereo unspecified)	10µM*	4%	?	i	16µM*
CCS(=O)(=O)Nc1ccc(-c2nc3cccnc3s2)cc1	i	-7%	27%	i	?
CCSc1nsc(NC(=O)Nc2cccc(F)c2)n1	?	?	16µM*	?	?
c1ccc(Nc2ccnc(Nc3ccccc3)n2)cc1	18µM*	?	?	?	?
Nc1c(Cl)cc2c(c1Oc1ccccc1)C(=O)c1ccccc1C2=O	?	?	13µM*	i	?
COc1ccc2[nH]c3c(c2c1)CCN1C(=O)C(CC(=O)NCc2ccco2)C[C@H](C(=O)N2CCCCC2)[C@@]31C (stereo partly specified)	?	18µM*	4%	i	-8%
Cc1cccc(OCC(=O)Nc2ccc(N3CCCC3)cc2)c1C	i	-2%	-25%	i	-5%
COc1ccc(NC(=O)c2sc(=O)n(Cc3ccc4ccccc4c3)c2C)cc1OC	?	.	.	i	.
O=C(CCC(=O)N1CCN(S(=O)(=O)c2ccc(Cl)cc2)CC1)NC1CCCc2ccccc21 (stereo unspecified)	i	10%	0%	i	-14%
CN(CCOc1ccc(Br)cc1)CC(O)COc1ccc(C#N)cc1 (stereo unspecified)	i	?	-1%	?	?
